Source: PubChem
A selection: hits, their analogues and other compounds. The true share with any hit is near 6.7%.
PINK1 expr mod = A Quantitative High throughput Screen to Identify Chemical Modulators of PINK1 Expression; PINK1 immunofluorescence, high-content cytometry, 24 h; Potency, µM (series often up to 76.6 µM), for the others: at the highest dose activation (PINK1 increase), actives largely listed as activators; hit rate 0.2% among 410,000; active = well fitted activation curve with a large enough effect; inconclusive = small, poorly fitted or top-dose-only effect; cell line not stated here; also: % of control where 0% means no effect; nearly all actives have a fitted effect of over 65% in size
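Compound titrations (5 concentrations, 24 h) on a stable cell line; DMSO and CCCP controls. Endpoint: fixed-cell PINK1 immunofluorescence with mitochondrial, cell and nuclear markers, scanned by microplate cytometer.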
MCF10A rereplic = A quantitative high throughput screen for small molecules that induce DNA re-replication in MCF 10a normal breast cells; AID 624296, 2012; hit rate 2.9% among 350,000; MCF 10A DNA re-replication, Hoechst nuclear intensity, 48 h; Potency, µM (highest dose often 46.1 µM), inactives show top-dose activity, positive = re-replication, most hits filed as activators; also: % of control where 0% means no effect; nearly all actives have a fitted effect of over 50% in size
KB-3-1 tox = qHTS assay for MDR1-selective chemotherapeutics: Primary screen using the parental adenocarcinoma cell KB-3-1. KB-3-1 viability, CellTiter-Glo ATP luminescence, 72 h. Potency, µM (highest dose often 46.1 µM), actives largely listed as cytotoxic. hit rate 1.4% among 400,000; also: % is scaled to controls: 0 for no effect and ±100 for the full control effect; nearly all actives have a fitted effect of over 60% in size
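Multi-concentration cytotoxicity screen in KB-3-1 cells grown in DMEM lacking phenol red with 10% FBS. After 72 h at 37 °C with compound, ATP-dependent luminescence was recorded.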
KB-V1 MDR tox = qHTS assay for MDR1-selective chemotherapeutics: Primary screen using the drug-selected MDR subline cells KB-V1 | AID 1347076, 2019 | KB-V1 MDR cells viability, CellTiter-Glo, 72 h | Potency, µM (series often up to 46.1 µM), actives largely listed as cytotoxic | hit rate 3.4% among 400,000; also: % is scaled to controls: 0 for no effect and ±100 for the full control effect; nearly all actives have a fitted effect of over 60% in size
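KB-V1, DMEM (no phenol red) + 10% FBS; cpd pin-transferred, titration series; 72 h, 37 degrees C; CellTiter-Glo, luminescence. Data normalized, curve-fit.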
SW480 rerep = A quantitative high throughput screen for small molecules that induce DNA re-replication in SW480 colon adenocarcinoma cells | SW480 DNA re-replication, Hoechst DNA content imaging, 48 h | Potency, µM (doses to about 46.1 µM), for inactives: at the highest dose re-replication activation, most hits filed as activators | hit rate 1.8% among 340,000; also: % of control where 0% means no effect; nearly all actives have a fitted effect of over 55% in size
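SW480 cells exposed to compounds for 48 hr at 37 C, 5% CO2, then Hoechst-stained 40 min. Nuclear DNA content imaged by fluorescence scanning (405 nm excitation, 500-530 nm emission); re-replication scored as increased high-intensity nuclei.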
Active calls of the source: *; i = inactive; u = inconclusive; x = not tested or not shown; [ ] = dose if it differs, or a comment. Unless noted, calls follow the shape of the dose curve; as a rule, active = well fitted curve in the direction sought with a large enough effect; inconclusive = small, poorly fitted or top-dose-only effect, or another doubt; inactive = no such curve, though single readings can be large; an effect the other way counts as inactive or inconclusive. Potency is read from the fitted curve at half-maximal effect.

SMILES | PINK1 expr mod | MCF10A rereplic | KB-3-1 tox | KB-V1 MDR tox | SW480 rerep
COCCNC(=S)Nc1ccc2nc(N3CCCC3)cc(C)c2c1 | -0.9% | 26.8% | i | 16.4µM* | -9.5%
COc1ccc(C2=C(C)C(N3CCC(C(=O)Nc4ccc(F)cc4C)CC3)=NS2(=O)=O)cc1 | -0.9% | x | i | i | x
Cc1cccc(C)c1NC(=O)Cn1c(=O)n(CCC(=O)NCc2ccc3c(c2)OCO3)c(=O)c2sccc21 | 0.7% | x | x | x | x
COC(=O)c1ccc(/C=N\N2CCN(Cc3ccc(C)cc3)CC2)cc1 | 1.7%[38.3 µM] | 3.1% | i | 8.2µM* | -0.2%
COc1ccc(NC(=O)Cn2nnc(-c3ccccc3NS(=O)(=O)c3ccccc3)n2)cc1 | 3.2% | 8.4% | 23.1µM* | 2.91µM* | -3.3%
COc1ccc(C2=C(C)C(=O)N(Cc3ccc(C(=O)Nc4ccc(F)cc4C)cc3)S2(=O)=O)cc1 | 8.6% | x | 4.61µM* | i | x
CCN(CC)c1ncnc2c1ncn2[C@H]1CN(Cc2ccc(OC)cc2)C[C@@H](CO)O1 | -0.1% | x | i | i | x
COc1ccc(/C=C/C(=O)N2CCCc3ccccc32)cc1 | 1.8% | u | i | 13µM* | u
O=C1c2ccccc2C2(c3ccccc3)N1CCN2C(=O)C(Cl)(Cl)Cl (centres undefined) | 7.6% | u | u | 16.4µM* | u
CCN(CC)S(=O)(=O)c1ccc(C(=O)Nc2nc3c(Cl)cc(Cl)cc3s2)cc1 | -1.7% | x | 20.6µM* | i | x
CCn1c(=O)n(-c2ccc(F)cc2)c(=O)c2sc3ccccc3c21 | 0.2% | x | i | u | x
CCOC(=O)c1cc(C(=O)NN)c(C)nc1C | 3.3% | 6.7% | i | i | u
CNc1cc(OC)c(C(=O)N[C@@H]2CCN(Cc3ccccc3)[C@H]2C)cc1Cl | x | 1.0% | x | x | 1.8%
Cc1ccc(NC(=O)c2ccc(NC(=O)c3ccccc3)cc2)cc1C | u | 24.1% | 23.1µM* | 18.4µM* | u
CN(C)CCCOC(=O)N1c2ccccc2C=Cc2ccccc21 | -1.3% | -7.9% | 25.9µM* | i | 1.4%
O=C(CCNc1ccc(F)cc1)c1cccc([N+](=O)[O-])c1 | u | u | i | i | u
O=S1(=O)CCN(Cc2ccccc2C(F)(F)F)CC1 | 0.4% | -0.1% | i | i | 1.9%
O=C(CSc1nc2c([nH]c3ccccc32)c(=O)n1-c1ccc(Cl)cc1)N1CCCCCC1 | u | x | i | i | x
CCOC(=O)N1CCC(Nc2nc3ccccc3nc2NS(=O)(=O)c2ccc(Cl)cc2)CC1 | -1.2%[38.3 µM] | -0.1% | u | 14.6µM* | 9.0%
Cc1ccc(Sc2nc(C)c([N+](=O)[O-])c(C)c2C#N)cc1 | 1.2% | u | i | i | -37.4%
FC(F)Oc1ccc(C2=Nn3c(nnc3-c3ccccc3Cl)SC2)cc1OCC1CC1 | 5.4% | 0.6% | i | i | -2.4%
O=C(NCCC1CCCCN1S(=O)(=O)c1cccs1)C(=O)Nc1ccc(F)cc1 (centres undefined) | -0.4% | u | u | u | u
Cc1ccccc1-n1sc2cc(F)ccc2c1=O | -2.0% | 16.4µM* | u | u | u
COc1ccc(C2C=C(c3ccc(Cl)cc3)Nc3nc(-c4ccc(Cl)cc4)nn32)cc1 (centres undefined) | 15.8µM* | x | u | u | x
CCOc1ccc(CNC(=O)c2cc3ccccn3n2)cc1 | -1.4% | x | i | i | x
CCOC(=O)Cc1csc(SCC(=O)N2CCN(c3ccc(OC)cc3)CC2)n1 | 17.8%[38.3 µM] | 5.1% | i | 20.6µM* | -3.9%
